Results filed as inconclusive are left out. A call without a number means that no potency is given here. Activity calls are given as the source filed them. The call rests on the fitted dose curve; in most records, active means well fitted curve in the direction sought with a large enough effect; inconclusive means small, poorly fitted or top-dose-only effect, or another doubt; inactive means no such curve, though single readings can be large; an effect the other way counts as inactive or inconclusive.
How the values were obtained:
[1] = target: Cellular tumor antigen p53 (Homo sapiens) (UniProt P04637); assay: Primary qHTS for small molecule compounds that upregulate eGFP-tagged delta133p53alpha (in N-terminal) cells. (AID 2060322); settings: NCI-H358 eGFP-delta133p53alpha fluorescence, 24 h; activation: hits give high values; further: nearly all actives have a fitted effect of over 75% in size; further: potency means the concentration at half of the fitted maximal effect; on activation: series mostly up to about 56 µM
Chain of Cellular tumor antigen p53 (Homo sapiens) (P04637 whole entry, looked up): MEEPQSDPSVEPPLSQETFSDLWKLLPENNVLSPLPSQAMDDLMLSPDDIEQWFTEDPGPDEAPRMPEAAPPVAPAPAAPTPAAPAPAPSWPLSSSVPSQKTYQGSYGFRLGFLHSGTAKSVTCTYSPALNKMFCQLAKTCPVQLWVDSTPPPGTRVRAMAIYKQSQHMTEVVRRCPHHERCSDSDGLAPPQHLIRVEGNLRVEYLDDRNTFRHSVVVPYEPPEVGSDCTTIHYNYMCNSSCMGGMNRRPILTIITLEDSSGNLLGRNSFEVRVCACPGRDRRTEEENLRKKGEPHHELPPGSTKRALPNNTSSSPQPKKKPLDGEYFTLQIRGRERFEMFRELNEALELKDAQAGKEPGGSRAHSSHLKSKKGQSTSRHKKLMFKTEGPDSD
In short: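 NCI-H358 cells pre-induced 24 h with 10 ng/ml doxycycline to express N-terminal eGFP-delta133p53alpha, then dosed 24 h at 37C without doxycycline; fixed, Hoechst-stained, GFP intensity by laser scanning cytometry, normalized to DMSO (0%) and 57.5 uM 5-azacytidine (100%).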

[2] = target: Aldehyde dehydrogenase, mitochondrial (Homo sapiens) (UniProt P05091); assay: qHTS for Inhibitors of the Aldehyde Dehydrogenase Family (ALDH2) Primary screen (AID 2061308); further: nearly all actives have a fitted effect of over 55% in size
[3] = target: Retinaldehyde dehydrogenase 3 (Homo sapiens) (UniProt P47895); assay: qHTS for Inhibitors of the Aldehyde Dehydrogenase Family (ALDH1A3) Primary screen (AID 2061315)

SMILES: C/C=C/c1cc(OC)c2c(c1)[C@@H](C)[C@@H](c1ccc(O)c(OC)c1)O2
- activation [1]: -16% (inactive)
- Potency [2]: inactive
- Potency [3]: inactive

SMILES: NC(=O)Nc1cc(-c2cccc(F)c2)sc1C(=O)NC1CCCNC1 (stereo not drawn)
- Potency [1]: 19 µM (active)
- Potency [2]: inactive
- Potency [3]: inactive

SMILES: C=C(C(=O)OC)C1C(O)CC2(C)C(=O)CCC(O)(CO)C2C1O (stereo not drawn)
- activation [1]: -14.3% (inactive)
- Potency [2]: inactive
- Potency [3]: inactive

SMILES: CN(C)CCCn1cc(C2=C(c3c[nH]c4ccccc34)C(=O)NC2=O)c2ccccc21
- Potency [1]: 30.1 µM (active)
- Potency [2]: inactive
- Potency [3]: inactive

SMILES: CC(O)(C(=O)O)C1CCC2(C)C1CCC1(C)C2CCC2C3(C)CCC(O)C(C)(COC4OC(CO)C(O)C(O)C4O)C3CCC21C (stereo not drawn)
- activation [1]: 1.53% (inactive)
- Potency [2]: inactive
- Potency [3]: inactive

SMILES: CC(C)C1C(OC(=O)/C=C/c2ccccc2)CC2(C)OC2CCC2(C)OC2C1O (stereo not drawn)
- activation [1]: -0.763% (inactive)
- Potency [2]: inactive
- Potency [3]: inactive

SMILES: CN1C(=O)c2ccccc2-n2c(nc3ccccc3c2=O)[C@@]12O[C@H]2c1ccccc1
- activation [1]: 13% (inactive)
- Potency [2]: inactive
- Potency [3]: inactive

SMILES: Cc1occc(=O)c1O[C@@H]1O[C@H](COC(=O)CC(C)(O)CC(=O)O)[C@@H](O)[C@H](O)[C@H]1O (stereo partly drawn)
- activation [1]: -11.6% (inactive)
- Potency [2]: inactive
- Potency [3]: inactive

SMILES: CC(=O)OC1C(O)CC2(C)C(CCC(C)C23Cc2c(O)cc(CO)c(C=O)c2O3)C1(C)C (stereo not drawn)
- activation [1]: 6.87% (inactive)
- Potency [2]: inactive
- Potency [3]: inactive

SMILES: CC(C)(C)c1nnc(NS(=O)(=O)c2ccccc2)s1
- activation [1]: 11.7% (inactive)
- Potency [2]: inactive
- Potency [3]: inactive

SMILES: C=C1C(O)C(OC(=O)c2ccccc2)C2C(C)(C(=O)O)CCCC2(C)C1CC/C(C)=C\CO (stereo not drawn)
- activation [1]: 11.5% (inactive)
- Potency [2]: inactive
- Potency [3]: inactive
